Compounds with a hit are over-represented: about 5% of the library has one in this group of screens.
HCMV antiviral: blocks human cytomegalovirus replication; HFF cells, HCMV-luciferase reporter, 72 h; active compounds read low; activity change, negative = inhibition, % at 57.5 µM; 4.5% of 410,000 active; AID 1259415; in the data active means activity change below about -60%; inconclusive means no clear call, values can overlap the other calls; inactive means above about -39%
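Screen run at 2 compound doses on HFFs infected with reporter HCMV, MOI 1 PFU/cell. Luciferase activity from cell lysates at 72 h post infection gave inhibition relative to buffer-only and Salinomycin wells.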
Tb PYK inh: T. brucei pyruvate kinase inhibition; Q57TT1; TbPYK enzyme, Kinase-Glo Plus ATP luminescence, 45 min; Potency, µM (highest dose often 76.8 µM), for the others: at the top dose activity, negative = inhibition, hits mostly inhibitors; 0.12% of 410,000 active; AID 624173; further: potency means the concentration at half of the fitted maximal effect; nearly all actives have a fitted effect of over 50% in size
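T. brucei PYK with substrate was exposed to pin-transferred compounds across a concentration series, then started with 130 uM ADP (final). After 45 min at room temperature, Kinase-Glo Plus luminescence was read, normalized and curve-fitted.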
LmPK inh: blocks Leishmania mexicana pyruvate kinase activity; Q27686; 0.37% of 290,000 active; AID 1721; purified LmPK, Kinase-Glo ATP luminescence, 1 h; Potency, µM (highest dose often 57.5 µM), inactives show at the top dose activity change, negative = inhibition, most hits filed as inhibitors; further: potency means the concentration at half of the fitted maximal effect
Target sequence (Q27686 whole entry, looked up): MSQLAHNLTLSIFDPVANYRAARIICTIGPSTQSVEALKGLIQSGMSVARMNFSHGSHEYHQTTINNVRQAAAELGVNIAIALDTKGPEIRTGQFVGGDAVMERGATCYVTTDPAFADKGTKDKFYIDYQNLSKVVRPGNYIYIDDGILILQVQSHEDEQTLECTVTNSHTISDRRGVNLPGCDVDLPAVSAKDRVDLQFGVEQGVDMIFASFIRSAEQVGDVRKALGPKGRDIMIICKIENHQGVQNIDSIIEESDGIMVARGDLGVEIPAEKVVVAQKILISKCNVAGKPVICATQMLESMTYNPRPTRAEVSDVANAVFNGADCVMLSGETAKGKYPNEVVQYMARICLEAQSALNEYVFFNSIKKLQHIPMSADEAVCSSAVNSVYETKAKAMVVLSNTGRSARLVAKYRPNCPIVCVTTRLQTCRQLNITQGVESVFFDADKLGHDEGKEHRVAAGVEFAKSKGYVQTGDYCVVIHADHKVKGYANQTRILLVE
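Purified LmPK (0.1 nM) converted ADP (0.1 mM) to ATP with PEP (0.5 mM) in imidazole buffer pH 7.2 with KCl and MgCl2, 1 h at room temperature. ATP was read by Kinase-Glo luminescence; data normalized to uninhibited and no-enzyme controls.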
Vaccinia Venus: vaccinia inhibition (Venus reporter). Vaccinia virus Venus reporter expression, fluorescence. Potency, µM (series often up to 36.5 µM), without a hit: at the highest dose activity change, negative = inhibition, actives largely listed as inhibitors. 0.46% of 330,000 active. AID 720580; calls by dose curve; tested in A549 cells; further: potency means the concentration at half of the fitted maximal effect; nearly all actives have a fitted effect of over 30% in size
VACV mCherry inh: vaccinia inhibition (mCherry reporter). Vaccinia virus mCherry reporter infection, fluorescence. 0.63% of 310,000 active. Potency, µM (doses to about 36.5 µM), for the others: at the highest dose activity change, negative = inhibition, most hits filed as inhibitors; calls by dose curve; tested in A549 cells; further: potency means the concentration at half of the fitted maximal effect; nearly all actives have a fitted effect of over 35% in size
An asterisk follows results filed as active; i = inactive; ? = inconclusive; · = no result given; ! = not confirmed by another sample; [ ] = another dose, or the depositor's remark. Unless noted, the call rests on the fitted dose curve; in most records, active means well fitted curve in the direction sought with a large enough effect; inconclusive means small, poorly fitted or top-dose-only effect, or another doubt; inactive means no such curve, though single readings can be large; an effect the other way counts as inactive or inconclusive. On the % scale 0 is the no-effect control and ±100 the full control effect.

SMILES	HCMV antiviral	Tb PYK inh	LmPK inh	Vaccinia Venus	VACV mCherry inh
CCOC(=O)c1sc(NC(=O)c2ccc(OC(C)=O)cc2)nc1C	-81.9*	-5.5%	?	-15.0%	-14.9%
CCc1ccccc1NC(=O)Nc1ccc2c(c1)N(CC)C(=O)c1ccccc1S2	-84.0*	-4.1%	·	?	?
CCOC(=O)N1CCN(c2ncnc3c2[nH]c2ccc(OC)cc23)CC1	?	-4.1%	-1.0%	?	?
CCCCN(CC)CCCNC(=O)c1cn(CC)c2ccc(S(=O)(=O)N3CCc4ccccc4C3)cc2c1=O	-60.0*!	5.5%	0.3%	-20.0%	?
CC(C)=CC(=O)Nc1ccccc1C(N)=O	-74.1*	1.7%	-11.4%	-2.9%	-16.4%
CCOc1ccc(OCc2cccc(C(=O)O)c2)cc1	1.0	?	6.31µM*	-9.6%	-20.2%
Nc1nnc(SCC(=O)N2CCc3ccccc3C2)s1	35.9	1.4%	-14.5%	1.8%	8.1%
O=C(Oc1c(CN2CCOCC2)cc(Cl)c2cccnc12)c1ccccc1F	-84.9*	3.8%	4.2%	10µM*	7.94µM*
Cc1nn2c(N3CCOCC3)cc(C(C)(C)C)nc2c1-c1ccccc1	31.1	3.5%	1.3%	·	·
CC1CCCC(C)N1C(=O)CSc1nnc(COc2ccc(F)cc2)o1 (stereo not given)	8.0	-4.7%	-7.6%	-7.2%	-10.9%
Cc1ccccc1-n1c(O)c(C=Nc2ccc3c(c2)OCO3)c(=O)[nH]c1=O	4.5	5.3%	4.1%	-5.0%	i
Cc1ccc(C2=NOC(C)(c3nnc(-c4cccc(Cl)c4)o3)C2)cc1 (stereo not given)	-27.6	0.8%	·	-5.3%	i
CCOC(=O)c1c(C)n(OCc2ccccc2)c2ccc3nonc3c12	-13.4	-0.4%	6.2%	-12.3%	-10.4%
COc1cc(NC(=S)NC2CC(C)(C)NC(C)(C)C2)cc(OC)c1	-11.4	3.2%	0.3%	-23.5%	-23.9%
O=C(NCc1ccccc1Cl)c1ccc(-n2cnc3cccnc32)cc1	-93.7*	0.2%	·	5.5%	-9.5%
COc1ccc(NC(=O)Nc2nnc(N(CC(C)C)CC(C)C)s2)c(OC)c1	-12.4	1.3%	·	-17.5%	-19.2%
NC1=C(Br)C(=O)c2ncccc2C1=O	-101.5*	-24.5%	·	2.51µM*	?
CCOc1ccc(NC(=O)CN(C)C(=O)CCCn2c(=O)oc3ccccc32)cc1OCC	-2.7	4.3%	·	-10.7%	-23.7%
CC(C)CCn1cnc2c(sc3nc4c(cc32)CSC(C)(C)C4)c1=O	-74.4*	-3.7%	1.8%	-12.3%	i
CCCCC(=O)N1CCCC(C(=O)OCC)C1 (stereo not given)	7.3	-21.1%	-1.4%	·	·
COc1ccc(OCC(=O)Nc2ccc(C(=O)OCc3cc(=O)n4nc(C)sc4n3)cc2)cc1	-28.4	0.7%	·	-25.9%	i
S=C(NCCc1ccc(Cl)cc1)NC1CC1	-75.0*	-7.2%	-1.2%	·	·
COc1ccc(N2CCN(S(=O)(=O)c3ccc(C(=O)NCc4ccco4)cc3)CC2)cc1	?	-3.0%	-3.0%	-12.4%	-19.2%
COc1cc(OC)cc(C(=O)Nc2ccc(S(=O)(=O)N3CCCCC3c3cccnc3)cc2)c1 (stereo not given)	-68.2*	5.7%	·	-27.7%	-8.0%
O=C(c1ccccc1)[C@@H]1[C@@H]2C(=O)N(c3ccc(F)cc3)C(=O)[C@@H]2C2CCCN21 (stereo not given in full)	-66.9*	?	1.3%	·	·
SMILES	HCMV antiviral	Tb PYK inh	LmPK inh	Vaccinia Venus	VACV mCherry inh
COc1ccc(N(CC(=O)Nc2ccc3c(c2)OCCO3)S(=O)(=O)c2cccc(C)c2)cc1	-76.9*	0.7%	·	-12.1%	-28.9%
CCNC(=O)C1CCN(c2nc3ccccc3nc2C(F)(F)F)CC1	-3.0	-10.9%	·	-8.0%	-0.8%
Cc1ccc(CSc2nc(=O)c3c(C)cc(C)nc3n2C2CC2)cc1	-101.3*	6.5%	·	1.8%	i
S=C(SSC(=S)N1CCOCC1)N1CCOCC1	-27.3	3.16µM*	·	-14.2%	10.1%
CC1CCN(c2ccc3c(c2)S(=O)(=O)c2cccc(C(=O)NC4CC4)c2C3=O)CC1	-61.6*	0.5%	·	-7.2%	i
CCOC(=O)/C(C#N)=C/c1cccc(F)c1	0.0	1.5%	-0.3%	-7.7%	-6.2%
O=S(=O)(NCCNc1ncc(C(F)(F)F)cc1Cl)C(F)(F)F	-71.5*	7.3%	4.2%	-26.7%	-5.5%
O[C@@H]1CN(CC2CCCCC2)[C@@H](c2ccc(Cl)cc2)C[C@H]1n1cc(C2CC2)nn1	-8.2	0.4%	·	14.1µM*	?
CC(C)C(NC(=O)CN(c1ccc2c(c1)OCCO2)S(=O)(=O)c1ccccc1)C(C)C	-60.5*	-2.4%	·	-20.4%	-0.3%
COc1cccc(CNc2ncnc3ccc(-c4c(C)noc4C)cc23)c1	-34.0	3.4%	·	·	·
FC(F)(F)c1ccc2c(c1)n(Cc1ccccc1)c1[n+]2CCCCC1	-65.8*	-10.4%	9.3%	-5.6%	i
O=C(Nc1ccc(Br)cc1)c1cc(S(=O)(=O)NC2CCCC2)ccc1F	-34.6	-2.0%	·	-16.1%	-15.8%
O=C1N=C2SCCN2/C1=C\c1ccc(Cl)cc1	4.4	-2.6%	-1.5%	-17.7%	-24.4%
O=C(CCC(=O)N1CCSc2ccccc21)NCc1ccc(Cl)cc1	-21.4	-5.8%	3.0%	-4.6%	i
N#C/C(=C/c1ccc(OCc2ccc(C(=O)O)cc2)c(Br)c1)c1cccc(F)c1	?	1.6%	6.2%	-11.5%	1.7%
Cc1cccc(N2CCN(C(=O)c3cnn(-c4cccc(Cl)c4C)c3C3CCNCC3)CC2)c1C	-98.6*	-0.1%	·	?	?
COc1cccc(Cn2c(=O)oc3ccccc32)c1	34.3	6.7%	6.2%	1.4%	i
Cc1n(C)c2cc(Cl)ccc2[n+]1Cc1ccccc1	-60.0*	0.8%	-2.2%	0.9%	-12.7%
COc1cc(C(=O)Oc2cccc(Nc3ncnc4ccccc34)c2)cc(OC)c1OC	-70.0*	7.9%	5.5%	-10.2%	-10.1%
O=C(c1cccc(S(=O)(=O)N2CCc3ccccc32)c1)N1CCN(c2ccccn2)CC1	-78.0*	0.8%	-1.4%	-4.8%	?
COc1cc(OC)c(C2CC(=O)N3CN(C)CSC3=C2C#N)cc1OC (stereo not given)	7.1	?	?	-9.6%	-1.2%
O=S(=O)(NCc1ccco1)N1CCCCCC1	-62.3*	-3.1%	-0.6%	-0.5%	-12.6%
Cc1cc(Nc2cc(F)ccc2C)n2nc(C)nc2n1	7.3	-1.5%	-2.5%	-13.0%	-5.5%

Source: PubChem BioAssay (National Center for Advancing Translational Sciences (NCATS))
